AMA1 RON2 block: disrupts binding of P. falciparum AMA1 to RON2 | AID 720542 | Potency, µM (top dose mostly 58.2 µM), without a hit: at the highest dose activity change, negative = inhibition, most hits filed as inhibitors | AlphaScreen AMA1-biotinylated RON2 peptide binding | actives 0.2% (n = 360,000);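 note: potency is the fitted concentration of half-maximal effect; 0% = vehicle wells and -100% = peptide control; nearly all actives have a fitted effect of over 45% in size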
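AMA1 (3D7) with his tag at 25 nM final met compounds first, then biotinylated RON2 peptide at 25 nM; detection used donor plus acceptor beads, 10 µg/mL apiece, read by AlphaScreen after 30 min at room temperature.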
HCV inhibitor: blocks hepatitis C virus; Huh7.5.1 HCVcc-Cre infection, luciferase reporter, 44 h; Potency, µM (highest dose often 41.8 µM), without a hit: top-dose activity change, negative = inhibition, actives largely listed as inhibitors; actives 3.4% (n = 340,000); note: potency is the fitted concentration of half-maximal effect; % is set by controls: 0 for no effect and ±100 for the full control effect
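Reporter virus HCVcc-Cre (~0.5 moi) infects cells exposed to compound; seeding density 1,000 cells/well with 4 h settling beforehand. Luminescence, 15 sec read, taken 44 h post-infection following a 15 min RT substrate incubation.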
Shiga inhibitor: inhibitors of Shiga toxin in Vero cells | Vero cells, Shiga toxin protein synthesis inhibition reporter | inhibition, % at 38.7 µM | actives 9.2% (n = 290,000) | AID 2315; in the data active = inhibition mostly above about 28%, no sharp cut-off; inactive = mostly below about 43%; note: 0% is about no effect
CHX counter: affects cycloheximide protein synthesis inhibition readout, counter-screen; AID 2314; actives 12% (n = 300,000); cell reporter, cycloheximide protein synthesis inhibition counterscreen; max response, %; in the data active = max response mostly above about 13%, no sharp cut-off; inactive = mostly below about 14%; note: read at 38.3 µM for the half of the compounds with a filed dose; 0% is about no effect
Pf growth 96h: P. falciparum growth inhibition at 96 hour, primary screen for plastid delayed-death inhibitors | actives 6.9% (n = 320,000) | Potency, µM (highest dose often 28.7 µM), for the others: at the highest dose activity change, negative = inhibition, actives largely listed as inhibitors | P. falciparum luciferase reporter growth, 96 h; note: potency is the fitted concentration of half-maximal effect; % is set by controls: 0 for no effect and ±100 for the full control effect
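Readout is luminescence from an integrated firefly luciferase in P. falciparum. Red cells, 2% hematocrit and 0.05% parasitemia final, were cultured with compound through two parasite generations (96 hours) at 37 C, 5% CO2.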
Pf growth 48h: P. falciparum growth inhibition at 48 hours (one generation); actives 5.9% (n = 310,000); P. falciparum luciferase growth in erythrocytes, 48 h; Potency, µM (highest dose often 28.7 µM), for inactives: at the top dose activity change, negative = inhibition, most hits filed as inhibitors; AID 504832; note: potency is the fitted concentration of half-maximal effect; % is set by controls: 0 for no effect and ±100 for the full control effect
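Firefly luciferase activity from engineered P. falciparum reports growth; inhibitors lower the luminescent signal. Cultures contained 2% hematocrit erythrocytes at 0.1% final parasitemia.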
* hit, by the source's call; ? = inconclusive; . = not tested or not shown; + = active, no number. An excerpt weighted towards active compounds, which were near 21% of everything screened. Unless noted, calls come from the whole dose curve; as a rule, active = well fitted curve in the direction sought with a large enough effect; inconclusive = small, poorly fitted or top-dose-only effect, or another doubt; inactive = no such curve, though single readings can be large; an effect the other way counts as inactive or inconclusive.

SMILES	AMA1 RON2 block	HCV inhibitor	Shiga inhibitor	CHX counter	Pf growth 96h	Pf growth 48h
COC(=O)c1c(N(S(C)(=O)=O)S(C)(=O)=O)sc2c1CCN(c1ncc(C(F)(F)F)cc1Cl)C2	?	?	9	7	-26%	.
O=C(c1cccc(C(F)(F)F)c1)C1CCCN(C(=O)CN2CCOC2=O)C1 (stereo unspecified)	10%	.	17	11	-1%	1%
O=C(NNC(=O)c1ccccc1OCc1ccc(F)cc1)c1ccccc1O	11%	6.3µM*	27	15*	8.3µM*	?
CC(=O)NC(=S)Nc1ccccc1F	-7%	13%	19	4	-18%	2%
CC(=O)Nc1cccc(NC(=O)Nc2ccc(C(C)=O)cc2)c1	32%	?	68	-1	.	44%
CCn1cc(C(=O)O)c(=O)c2cc(F)c(N3CCN(C(=S)NC(=O)c4ccc(F)c(F)c4)CC3)cc21	94%	14%	-10	8	1%	6.6µM*
O=C(O)C[CH2][Ge](=[O])[O][Ge](=[O])[CH2]CC(=O)O	.	.	.	.	-4%	-2%
Nn1c(SCC(=O)NC2CCS(=O)(=O)C2)nc2scc(-c3ccccc3)c2c1=O (stereo unspecified)	101%	10%	.	.	-17%	-8%
CC(=O)Oc1ccc2occ(-c3ccccc3)c2c1	48%	-3%	125*	25*	?	47%
COc1cc(CNn2c(C)n[nH]c2=S)cc(Br)c1OCC(=O)NC(C)(C)C	97%	-9%	.	1	?	?
O=C(CC1CC2CCC1C2)N1CCN(S(=O)(=O)c2ccc(C(F)(F)F)cc2)CC1 (stereo unspecified)	-7%	.	.	.	.	.
COc1cccc(Nc2nnc(SCC3CCCCO3)s2)c1 (stereo unspecified)	-7%	-1%	53*	53*	?	7%
Cc1c(C)c2c(OCC(=O)N3CCC(C(=O)NCC(C)C)CC3)cc3c(c2oc1=O)CCC(C)(C)O3	12%	-19%	33	2	-6%	?
CNc1ccccc1C(C)(C)c1cc(-c2cccc(Br)c2)no1	-2%	?	17	9	?	?
O=C(Nc1ccc2c(c1)CCC2)c1ccccc1	3%	17%	48*	31*	-72%	24%
COc1ccc([C@H]2CC(=O)C=C(c3c(OC)cccc3OC)C2)cc1	-8%	?	.	.	-17%	?
COc1ccc(C(=O)Nc2sc(C)c(-c3ccccc3)c2C#N)cc1OC	-13%	?	24	10	.	5%
Cc1ccc(F)cc1NC(=O)c1sc2ncn(CC(=O)N3CCN(c4ccccn4)CC3)c(=O)c2c1C	13%	15%	-7	-2	15µM*	12%
CCN(CC)S(=O)(=O)c1ccc(OC(C)C)c(NC(=O)C2=COCCO2)c1	32%	?	.	.	8.3µM*	?
O=C(NCc1cc([N+](=O)[O-])ccc1O)c1cccnc1Sc1ccc(Cl)cc1	-15%	8%	43*	40*	?	-17%
COc1ccc2ccccc2c1/C=N/Nc1cccc(C(=O)O)c1	-10%	2%	134*	72*	7%	65%
CCC(NC(=O)NC1=NCCS1)(C(F)(F)F)C(F)(F)F	-11%	-11%	-26	-1	0.21µM*	7%
O=C(Nc1ccccc1NC(=O)c1ccccc1Cl)c1ccccc1Cl	-2%	-11%	6	-1	15µM*	?
O=C(Nc1cccnc1)c1cc(-c2cccc(Cl)c2)on1	9%	30%	-14	-2	38%	94%
CN(C)CCn1c2c(c(SCC(=O)N3CCc4ccccc43)nc1=O)CCCC2	-10%	13µM*	.	.	?	-18%
SMILES	AMA1 RON2 block	HCV inhibitor	Shiga inhibitor	CHX counter	Pf growth 96h	Pf growth 48h
CCOC(=O)c1csc(NC(=O)c2ccc(S(=O)(=O)N(C)C)cc2)n1	-6%	-14%	8	-6	-26%	-4%
COc1ccccc1CNc1ccc(N2CCOCC2)c(C(=O)O)c1	5%	18%	-7	3	13µM*	13%
CC(C)CC(=O)Nc1cccc(-c2csc(-c3ccccc3)n2)c1	12%	?	+	39*	6.6µM*	?
O=C1CCCN2N=C(SCC(=O)N3N=C(c4ccc(Br)cc4)CC3c3ccc(F)cc3)SC2=N1 (stereo unspecified)	-10%	-18%	-2	11	?	?
Nc1cc(OCC(F)(F)F)cc([N+](=O)[O-])c1	8%	3%	-6	-3	19%	23%
Cc1cccc2cc(/C=N/Nc3ccc(C(=O)O)cc3)c(Cl)nc12	-10%	25%	128*	68*	384%	217%
COc1ccc2c(c1)CC/C(=C/c1cc(OC)c(OC)c(OC)c1)C2=O	6%	?	30	6	15µM*	?
CCOC(=O)N1CCC(NC(=O)c2cc(C(=O)NCc3cccc(Cl)c3)ccc2CO)CC1	8%	?	-11	-3	?	.
CCCCCCCc1c(O)nc(SCC(=O)O)[nH]c1=O	10%	25%	-8	-1	-12%	18%
Cc1ccc(F)cc1CNC(=O)C1CCC(=O)N(CCCN2CCCC2=O)C1 (stereo unspecified)	10%	15%	18	22*	9%	-1%
O=C1NC(=O)C2(CCCc3c([N+](=O)[O-])cccc32)N1 (stereo unspecified)	6%	.	.	.	.	.
O=C(O)C(CCCCNS(=O)(=O)c1ccc(F)cc1)NS(=O)(=O)c1ccc(F)cc1 (stereo unspecified)	31%	17%	-1	-6	-14%	0%
CC(=O)C1C(c2cccc(F)c2)c2c(n[nH]c2C)CC1(C)O (stereo unspecified)	2%	6%	-11	-2	21%	13%
O=[N+]([O-])c1cccc(NC(=S)N2CCN(c3ccccn3)CC2)c1	-8%	?	2	10	?	-3%
Clc1ccccc1-c1nn2c(-c3ccccn3)nnc2s1	-1%	-18%	-4	4	-16%	8.3µM*
OCCC1CN(Cc2ccon2)CCN1CCc1ccccc1 (stereo unspecified)	-4%	-1%	10	10	13µM*	0%
CCOC(=O)CCCNC(=O)CN1C(=O)NC(c2ccccc2)(c2ccccc2)C1=O	4%	-8%	-13	-2	?	?
ON=C(CCc1ccccc1)c1ccccc1	-6%	14%	.	.	.	.
